Parameters in all cases: scale not given: direction of the effect not stated beside the values
The target of experiment [1] is Protein translocase subunit SecA (Escherichia coli (strain K12)) (UniProt P10408). The experiment in a line: Assay to Identify E. coli SecA ATPase Inhibitors. The experiment is classed as functional. The note with it: 30 µM.
For experiment [2], the target named is T1, Ubiquitin-activating enzyme e1, putative (Leishmania donovani (strain BPK282A1)) (UniProt E9BSI1).
T1 sequence (whole entry): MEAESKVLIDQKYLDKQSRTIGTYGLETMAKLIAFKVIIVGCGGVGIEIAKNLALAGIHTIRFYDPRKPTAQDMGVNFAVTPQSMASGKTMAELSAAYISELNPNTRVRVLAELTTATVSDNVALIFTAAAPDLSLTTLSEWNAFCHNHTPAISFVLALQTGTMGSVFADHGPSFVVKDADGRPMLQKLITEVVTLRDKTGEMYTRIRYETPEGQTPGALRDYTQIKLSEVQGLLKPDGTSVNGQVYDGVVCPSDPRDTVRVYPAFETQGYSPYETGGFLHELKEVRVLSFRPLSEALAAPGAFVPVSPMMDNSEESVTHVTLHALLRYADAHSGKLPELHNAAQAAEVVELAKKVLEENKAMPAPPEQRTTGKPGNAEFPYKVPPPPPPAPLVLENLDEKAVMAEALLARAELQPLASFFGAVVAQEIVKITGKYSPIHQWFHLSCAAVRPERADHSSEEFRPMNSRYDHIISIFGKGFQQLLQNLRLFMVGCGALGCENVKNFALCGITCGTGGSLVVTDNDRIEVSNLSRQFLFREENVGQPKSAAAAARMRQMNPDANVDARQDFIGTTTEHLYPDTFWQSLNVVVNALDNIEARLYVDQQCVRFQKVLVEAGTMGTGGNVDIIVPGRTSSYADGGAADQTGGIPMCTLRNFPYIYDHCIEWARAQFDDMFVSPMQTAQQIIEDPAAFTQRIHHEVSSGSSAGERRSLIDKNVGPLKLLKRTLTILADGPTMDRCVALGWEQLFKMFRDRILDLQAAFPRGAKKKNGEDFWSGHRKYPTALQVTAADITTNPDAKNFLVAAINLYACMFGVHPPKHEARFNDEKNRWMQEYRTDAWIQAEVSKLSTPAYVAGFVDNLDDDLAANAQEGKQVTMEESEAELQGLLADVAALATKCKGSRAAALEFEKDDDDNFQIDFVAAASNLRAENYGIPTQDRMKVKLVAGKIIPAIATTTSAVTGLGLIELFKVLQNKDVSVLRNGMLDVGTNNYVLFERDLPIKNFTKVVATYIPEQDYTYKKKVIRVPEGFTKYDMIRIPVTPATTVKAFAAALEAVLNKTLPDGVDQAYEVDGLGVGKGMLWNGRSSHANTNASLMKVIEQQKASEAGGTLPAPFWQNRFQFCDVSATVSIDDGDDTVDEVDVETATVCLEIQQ
The experiment in a line: Leishmania donovani Ubiquitin Activating Enzyme (LdE1). The note with it: 30 µM. It is filed as functional.

The target in experiment [3] is Sialic acid-binding Ig-like lectin 9 (Homo sapiens) (UniProt Q9Y336). As to the kind of experiment: Hs-Siglec9 ALPHAscreen SOP 20170721. The note with it: 10 µM.
Experiment [4] relates to Trypanosoma cruzi. The experiment in a line: Trypanosoma cruzi phosphomannomutase and mannose-1-phosphate guanylyltransferase assay. The settings on record: 10 µM. It is filed as functional.
Experiment [5] has as its target T2, Arginase-2, mitochondrial (Homo sapiens) (UniProt P78540).
T2 sequence (whole entry): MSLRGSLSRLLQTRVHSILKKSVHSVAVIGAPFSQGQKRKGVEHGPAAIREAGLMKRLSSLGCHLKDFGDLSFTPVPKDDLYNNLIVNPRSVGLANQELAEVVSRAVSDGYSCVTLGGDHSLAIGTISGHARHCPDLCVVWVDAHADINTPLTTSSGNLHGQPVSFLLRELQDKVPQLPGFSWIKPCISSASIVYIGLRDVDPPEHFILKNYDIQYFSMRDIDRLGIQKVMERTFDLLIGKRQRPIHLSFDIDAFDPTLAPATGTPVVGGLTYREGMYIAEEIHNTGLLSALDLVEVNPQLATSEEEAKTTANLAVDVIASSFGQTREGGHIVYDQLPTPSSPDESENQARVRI
As to the kind of experiment: in vitro enzyme assay to detect the production of urea directly proportional to the activity of Arginase II. Further: in the data most compounds retested in dose-response had high values. It is filed as functional. The note with it: 33.3 µM.

Experiment [6] has as its target T3, Proteasome subunit beta (Trypanosoma cruzi) (UniProt O96673).
T3 sequence (whole entry): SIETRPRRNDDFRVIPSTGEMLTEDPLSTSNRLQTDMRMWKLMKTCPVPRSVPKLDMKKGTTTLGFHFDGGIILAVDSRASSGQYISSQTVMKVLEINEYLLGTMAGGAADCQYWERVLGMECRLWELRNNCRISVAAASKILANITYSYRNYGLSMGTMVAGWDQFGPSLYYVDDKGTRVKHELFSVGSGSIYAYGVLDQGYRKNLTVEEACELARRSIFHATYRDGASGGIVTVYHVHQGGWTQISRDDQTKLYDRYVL
The experiment in a line: Trypanosoma cruzi proteasome chymotrypsin-like activity (TcProtChymo) assay. Further: in the data most compounds retested in dose-response had high values. It is filed as functional. The note with it: 9.37 µM.

For experiment [7], the species on record is Homo sapiens. As to the kind of experiment: To identify inhibition of the IFN signalling (Jak-Stat) pathway via expression of an eGFP reporter gene under the control of an IFN-stimulated response element (ISRE) containing MxA promoter. It is filed as functional. The note with it: 30 µM.
The target of experiment [8] is T4, Tyrosyl-tRNA synthetase, putative (Trypanosoma cruzi (strain CL Brener)) (UniProt Q4DSP6).
T4 sequence (whole entry): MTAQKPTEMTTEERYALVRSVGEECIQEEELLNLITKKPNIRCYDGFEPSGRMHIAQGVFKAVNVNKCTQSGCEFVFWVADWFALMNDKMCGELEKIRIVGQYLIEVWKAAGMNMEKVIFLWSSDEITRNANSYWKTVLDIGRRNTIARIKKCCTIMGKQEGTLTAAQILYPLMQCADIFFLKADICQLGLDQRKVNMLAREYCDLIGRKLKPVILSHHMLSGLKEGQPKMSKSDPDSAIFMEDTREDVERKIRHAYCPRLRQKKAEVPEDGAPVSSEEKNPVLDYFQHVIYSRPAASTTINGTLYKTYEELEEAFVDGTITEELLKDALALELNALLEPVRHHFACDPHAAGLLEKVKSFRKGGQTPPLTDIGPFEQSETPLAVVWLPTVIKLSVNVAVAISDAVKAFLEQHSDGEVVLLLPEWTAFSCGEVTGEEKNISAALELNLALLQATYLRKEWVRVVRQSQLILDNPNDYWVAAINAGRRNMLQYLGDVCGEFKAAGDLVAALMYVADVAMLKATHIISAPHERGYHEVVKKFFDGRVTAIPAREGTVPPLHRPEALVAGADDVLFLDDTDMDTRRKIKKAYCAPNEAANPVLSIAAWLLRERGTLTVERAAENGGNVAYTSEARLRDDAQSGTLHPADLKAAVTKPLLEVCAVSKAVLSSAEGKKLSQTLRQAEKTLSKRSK
As to the kind of experiment: Trypanosoma cruzi tyrosyl tRNA synthetase (TcYRS) _High Tyrosine SOP. Further: in the data most compounds retested in dose-response had high values. The experiment is classed as functional. The note with it: 30 µM.

Experiment [9] deals with T4, Tyrosyl-tRNA synthetase, putative (Trypanosoma cruzi (strain CL Brener)). As to the kind of experiment: Trypanosoma cruzi tyrosyl tRNA synthetase (TcYRS) SOP. The experiment is classed as functional. The note with it: 30 µM.
In experiment [10] the target is Chromo domain-containing protein 1 (Saccharomyces cerevisiae (strain ATCC 204508 / S288c) (Baker's yeast)) (UniProt P32657). As to the kind of experiment: ScCHD-1 Enzyme Inhibition Assay. Further: in the data most compounds retested in dose-response had high values. It is filed as functional. The settings on record: 30 µM.

Among the data in ChEMBL document CHEMBL3988442, “University of Dundee, Small-Polar-MMV Screening Library” (2021) are Percent Effect values, retold here.

For some assays here: Measured potencies and affinities stand elsewhere.

Chain of Sialic acid-binding Ig-like lectin 9 (Homo sapiens) (Q9Y336 whole entry): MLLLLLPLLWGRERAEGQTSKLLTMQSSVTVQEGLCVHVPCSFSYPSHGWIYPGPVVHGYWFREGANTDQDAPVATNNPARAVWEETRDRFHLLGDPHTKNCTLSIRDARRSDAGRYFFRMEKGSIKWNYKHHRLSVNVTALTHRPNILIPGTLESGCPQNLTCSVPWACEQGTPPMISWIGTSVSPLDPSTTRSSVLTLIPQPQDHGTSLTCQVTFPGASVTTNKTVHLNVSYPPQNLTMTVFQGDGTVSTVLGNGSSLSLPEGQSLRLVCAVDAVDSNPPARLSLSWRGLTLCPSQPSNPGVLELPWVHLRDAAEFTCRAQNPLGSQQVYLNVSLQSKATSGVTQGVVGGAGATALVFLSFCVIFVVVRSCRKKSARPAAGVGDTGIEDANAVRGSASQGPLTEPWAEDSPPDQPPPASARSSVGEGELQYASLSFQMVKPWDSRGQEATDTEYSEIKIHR
Chain of Chromo domain-containing protein 1 (Saccharomyces cerevisiae (strain ATCC 204508 / S288c) (Baker's yeast)) (P32657 whole entry, the tested form may be a part): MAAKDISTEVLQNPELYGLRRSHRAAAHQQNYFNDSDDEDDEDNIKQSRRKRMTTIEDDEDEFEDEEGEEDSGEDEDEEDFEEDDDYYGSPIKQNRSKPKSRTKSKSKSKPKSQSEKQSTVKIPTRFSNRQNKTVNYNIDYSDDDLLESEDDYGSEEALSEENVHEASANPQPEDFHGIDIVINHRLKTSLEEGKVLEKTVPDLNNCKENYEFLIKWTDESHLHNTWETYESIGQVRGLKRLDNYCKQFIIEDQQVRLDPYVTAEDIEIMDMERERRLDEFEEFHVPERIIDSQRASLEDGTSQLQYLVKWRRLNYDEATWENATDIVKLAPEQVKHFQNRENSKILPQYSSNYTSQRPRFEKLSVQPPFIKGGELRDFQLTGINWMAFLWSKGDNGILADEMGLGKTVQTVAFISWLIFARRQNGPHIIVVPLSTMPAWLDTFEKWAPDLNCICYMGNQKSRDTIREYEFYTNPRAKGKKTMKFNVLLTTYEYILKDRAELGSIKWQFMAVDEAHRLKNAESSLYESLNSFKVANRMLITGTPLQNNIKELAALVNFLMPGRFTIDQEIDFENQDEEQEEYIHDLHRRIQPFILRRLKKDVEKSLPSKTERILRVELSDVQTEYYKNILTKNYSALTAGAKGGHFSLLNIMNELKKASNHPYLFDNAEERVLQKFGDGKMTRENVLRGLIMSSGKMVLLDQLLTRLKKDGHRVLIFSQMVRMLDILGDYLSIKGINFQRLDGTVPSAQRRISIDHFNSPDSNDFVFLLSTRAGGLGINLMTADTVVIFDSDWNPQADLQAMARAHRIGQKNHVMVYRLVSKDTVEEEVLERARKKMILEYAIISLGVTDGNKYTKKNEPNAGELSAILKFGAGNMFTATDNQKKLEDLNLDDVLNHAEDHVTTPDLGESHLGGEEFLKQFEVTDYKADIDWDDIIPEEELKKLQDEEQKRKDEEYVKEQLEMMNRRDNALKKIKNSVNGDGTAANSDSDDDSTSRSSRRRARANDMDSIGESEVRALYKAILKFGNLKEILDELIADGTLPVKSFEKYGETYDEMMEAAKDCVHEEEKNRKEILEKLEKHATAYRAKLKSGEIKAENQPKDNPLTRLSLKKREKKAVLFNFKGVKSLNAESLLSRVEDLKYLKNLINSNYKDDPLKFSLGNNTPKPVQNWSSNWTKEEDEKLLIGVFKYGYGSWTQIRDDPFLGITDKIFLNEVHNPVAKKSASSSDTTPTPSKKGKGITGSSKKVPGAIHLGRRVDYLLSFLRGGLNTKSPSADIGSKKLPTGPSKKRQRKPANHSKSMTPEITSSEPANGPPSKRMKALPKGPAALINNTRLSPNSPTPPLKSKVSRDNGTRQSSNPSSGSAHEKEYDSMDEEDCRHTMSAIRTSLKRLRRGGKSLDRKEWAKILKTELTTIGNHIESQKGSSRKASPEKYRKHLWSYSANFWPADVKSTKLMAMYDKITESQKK
Chain of Protein translocase subunit SecA (Escherichia coli (strain K12)) (P10408 whole entry): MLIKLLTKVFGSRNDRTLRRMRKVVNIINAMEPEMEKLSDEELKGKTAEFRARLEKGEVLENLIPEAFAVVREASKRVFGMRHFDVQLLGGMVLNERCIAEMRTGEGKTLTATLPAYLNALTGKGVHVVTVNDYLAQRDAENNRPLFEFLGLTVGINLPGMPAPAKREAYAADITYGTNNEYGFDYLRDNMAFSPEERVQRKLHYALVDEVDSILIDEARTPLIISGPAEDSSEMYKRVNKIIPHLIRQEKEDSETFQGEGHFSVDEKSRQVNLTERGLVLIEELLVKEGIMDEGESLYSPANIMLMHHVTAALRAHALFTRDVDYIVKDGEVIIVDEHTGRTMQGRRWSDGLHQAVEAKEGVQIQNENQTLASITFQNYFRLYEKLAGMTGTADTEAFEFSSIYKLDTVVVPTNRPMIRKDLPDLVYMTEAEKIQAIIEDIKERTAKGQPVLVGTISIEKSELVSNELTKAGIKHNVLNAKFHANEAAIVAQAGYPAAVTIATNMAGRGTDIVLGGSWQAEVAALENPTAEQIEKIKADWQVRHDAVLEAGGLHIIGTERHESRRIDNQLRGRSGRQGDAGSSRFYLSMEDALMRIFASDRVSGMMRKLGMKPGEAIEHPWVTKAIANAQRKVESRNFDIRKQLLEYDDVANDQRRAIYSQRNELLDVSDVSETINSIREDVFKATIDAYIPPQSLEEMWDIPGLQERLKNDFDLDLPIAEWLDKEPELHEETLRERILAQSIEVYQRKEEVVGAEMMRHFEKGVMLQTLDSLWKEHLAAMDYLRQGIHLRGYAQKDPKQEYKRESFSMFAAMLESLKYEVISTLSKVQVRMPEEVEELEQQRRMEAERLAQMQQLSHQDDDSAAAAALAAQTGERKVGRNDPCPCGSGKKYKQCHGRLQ

Turning to `CCc1nc(C2CCCN2C(=O)c2ccc3c(c2)nnn3CC)no1` (stereo not given), the Percent Effect in experiment [1] was -3.49%; in experiment [2], 0%; in experiment [3], 5.14%; in experiment [4], -1.41%; in experiment [5], 0%; in experiment [6], 3.99%. Besides, the Percent Effect was 11.6% in [7], 2.63% in experiment [8], 0% in experiment [9] and -12.3% in [10].
On to `O=C1NCC2(CCCN(Cc3ccc(Cl)s3)C2)Oc2ccccc21` (stereo not given), for which the Percent Effect in experiment [1] is -1.75%; in experiment [2], 20%; in experiment [3] it was 4.75%; in experiment [4], 1.18%; in [5], -1.33%; in [6], 10.3%. The Percent Effect was 12.7% in experiment [7], 4.23% in experiment [8], 20% in experiment [9] and -28.8% in [10].
For the compound `CCC1=N[C@@]2(CC[C@@H]3CN(C(=O)NCc4ccccc4)C[C@@H]32)C(=O)N1C`, the Percent Effect in experiment [1] is -5.59%; in experiment [2], -6.49%; in [3] it was -0.715%; in experiment [4], -3.02%; in [5] it was -2.02%; in experiment [6], 5.21%. The Percent Effect is 6.81% in experiment [7], 1.58% in experiment [8], -10.3% in [9] and 0.585% in [10].
Regarding `O=C(c1ccncc1)N1CCC2(CC1)CC(Oc1cccnc1)CO2` (stereo not given), the Percent Effect is -6.1% in experiment [1]; -16.9% in experiment [2]; 6.5% in [3]; 2.43% in [4]; -2.02% in experiment [5]; 5.91% in experiment [6]. In addition, the Percent Effect in experiment [7] was -1.58%; in experiment [8], 3.68%; in [9], 2.56%; in [10] it was -0.282%.
Turning to `Cc1nn(C)c(N2CCOCC2)c1CNC1CCc2cc(F)ccc21` (stereo not given), the Percent Effect in [1] is -1.4%; in [2], 20.8%; in [3], 4.82%; in [4], -2.8%; in experiment [5], 11.7%; in [6], 7.72%. For the same compound, the Percent Effect was 0.31% in experiment [7], 6.86% in experiment [8], 18.8% in experiment [9] and -4.69% in experiment [10].
Regarding `COc1ccc(OC)c(C2CCN(Cc3nc(C)n4ccccc34)C2)c1` (stereo not given), the Percent Effect is -4.56% in experiment [1]; -2.7% in experiment [2]; 16.9% in experiment [3]; 2.81% in experiment [4]; 17.1% in experiment [5]; 17.8% in [6]. Also, the Percent Effect was 17.9% in [7], 13.3% in experiment [8], 26.8% in experiment [9] and -3.48% in experiment [10].
In the case of `O=C(CN1CCCC(c2ccc(C(=O)O)cc2)C1)NC1CC1` (stereo not given), the Percent Effect was -9.44% in experiment [1]; 5.41% in [2]; 8.6% in experiment [3]; 7.08% in experiment [4]; 8.04% in experiment [5]; 1.2% in [6]. The Percent Effect in [7] is -14.3%; in experiment [8], 6.92%; in [9] it was 12.2%; in experiment [10], -1.84%.
Take `CC(c1nc(C2CC2)no1)N1CCN(Cc2cccc(C#N)c2)CC1` (stereo not given): the Percent Effect was -5.05% in experiment [1]; 15.4% in experiment [2]; -15.7% in experiment [3]; 5.35% in [4]; -4.1% in experiment [5]; 10.5% in [6]. For the same compound, the Percent Effect in [7] is 3.36%; in experiment [8] it was 3.35%; in experiment [9], 20.5%; in experiment [10], -0.399%.
`CC(C)c1nnc2n1CCN(C(=O)c1cccc(C(F)(F)F)c1)C2`: the Percent Effect was -5.89% in [1]; 18.7% in experiment [2]; 10% in [3]; 2.81% in experiment [4]; 1.33% in experiment [5]; 6.19% in [6]. Besides, the Percent Effect is 7.24% in experiment [7], 6.84% in experiment [8], 15.4% in experiment [9] and -7.15% in [10].
`O=C(Nc1cccnc1)[C@H]1C[C@H]2OCC[C@H]2N(C(=O)c2ccsc2)C1`: the Percent Effect was -4.32% in experiment [1]; 11.7% in experiment [2]; 13% in experiment [3]; 4.58% in experiment [4]; 17% in [5]; 10.5% in experiment [6]. Also, the Percent Effect in experiment [7] is -7.28%; in [8] it was 4.74%; in experiment [9], 12.8%; in experiment [10] it was 18.5%.
Consider `c1csc(-c2nc(CNC3CCc4ncnn4C3)cs2)c1` (stereo not given), for which the Percent Effect in [1] is -3.1%; in experiment [2], 10.3%; in experiment [3], 2.55%; in experiment [4], 0.469%; in experiment [5], 2.05%; in experiment [6], 7.93%. Moreover, the Percent Effect in experiment [7] was 0.908%; in experiment [8] it was 6.22%; in [9] it was 18.1%; in experiment [10] it was 1.57%.
